HT1080NT lethal = kills 2HG-producing HT-1080-NT fibrosarcoma cells | HT-1080-NT fibrosarcoma viability, CellTiter-Glo ATP luminescence, 48 h | Potency, µM (highest dose often 46.1 µM), without a hit: top-dose activity, negative = less viability, actives largely listed as cytotoxic | 360,000 tested, 1.6% active | AID 686970;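 further: NT is the 2HG producing partner of a matched IDH1 knockdown line; potency means the concentration at half of the fitted maximal effect; 0% = DMSO-treated cells and -100% = media-only wells without cells; nearly all actives have a fitted effect of over 55% in size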
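Fibrosarcoma NT cells, 750 per well in 5% FBS RPMI, were exposed to compound for 48 hours. Viability: CellTiter-Glo luminescence.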
12-LOX inh = ALOX12 (human) lipoxygenase inhibition | 580,000 tested, 1.1% active | purified 12hLO, xylenol orange hydroperoxide absorbance | P18054 | Potency, µM (highest dose often 108 µM), without a hit: at the highest dose activity change, negative = inhibition, actives largely listed as inhibitors | AID 1671190; further: potency means the concentration at half of the fitted maximal effect
Target sequence (P18054 whole entry, looked up): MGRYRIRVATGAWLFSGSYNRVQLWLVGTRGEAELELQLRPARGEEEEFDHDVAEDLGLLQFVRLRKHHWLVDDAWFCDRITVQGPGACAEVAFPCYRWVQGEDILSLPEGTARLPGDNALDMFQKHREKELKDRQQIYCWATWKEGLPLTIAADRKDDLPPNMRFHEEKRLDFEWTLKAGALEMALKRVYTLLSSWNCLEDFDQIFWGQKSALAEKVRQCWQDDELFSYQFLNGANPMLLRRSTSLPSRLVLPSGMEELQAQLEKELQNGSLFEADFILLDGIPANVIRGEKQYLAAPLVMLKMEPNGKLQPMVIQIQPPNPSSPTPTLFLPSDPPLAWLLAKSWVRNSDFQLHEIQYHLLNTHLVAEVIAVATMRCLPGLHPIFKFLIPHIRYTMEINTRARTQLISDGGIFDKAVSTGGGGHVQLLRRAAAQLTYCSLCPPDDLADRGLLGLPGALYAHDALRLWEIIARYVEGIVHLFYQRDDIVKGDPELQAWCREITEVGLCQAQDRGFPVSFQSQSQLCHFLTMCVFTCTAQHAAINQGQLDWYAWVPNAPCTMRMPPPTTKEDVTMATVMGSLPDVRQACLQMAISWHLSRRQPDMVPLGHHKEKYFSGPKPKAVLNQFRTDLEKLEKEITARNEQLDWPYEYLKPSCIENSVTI
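Purified human 12hLO at 150 nM in 25 mM Hepes, 0.01% Triton X-100, pH 7.0, preincubated 15 min at room temperature with compound. Reaction started with 40 uM arachidonic acid, 30 min at room temperature. Hydroperoxide measured by Fe-xylenol orange, 573/405 nm absorbance ratio.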
HT1080 IDH1KD tx = kills HT-1080 cells with IDH1 knockdown; Potency, µM (doses to about 46.1 µM), for inactives: top-dose activity, negative = toxicity, actives largely listed as cytotoxic; 360,000 tested, 2% active; HT-1080 IDH1 knockdown viability, ATP luminescence, 48 h; AID 686971;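 further: potency means the concentration at half of the fitted maximal effect; 0% = DMSO wells and -100% = cell-free medium wells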
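Using the IDH1-knockdown HT-1080 line run in the same batch and compound series as the NT line, viability after 48 h at 37 °C was determined by CellTiter-Glo luminescence and expressed as % activity.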
IL-1B inflam inh = inhibitors of inflammasome signaling (IL-1 beta secretion); AID 743279; 360,000 tested, 4.7% active; THP-1 LPS/ATP IL-1B secretion, AlphaLISA, 16 h; stronger effect = lower value; activity change, % at 57.5 µM; in the data active means activity change below about -50%; inconclusive means mostly about -30% to -49%
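THP-1 cells pretreated 1 hr with compounds (up to 57.5 uM final), then stimulated with LPS (250 ng/mL final) plus ATP (1.25 mM final); secreted IL-1B measured by AlphaLISA after 16 hr, decreased signal indicating inhibition.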
DT40 TDP1 no CPT = qHTS for Inhibitors of human tyrosyl-DNA phosphodiesterase 1 (TDP1): qHTS in cells in absence of CPT; DT40 Tdp1-/- hTDP1 cells, no CPT, ATP luminescence, 48 h; Potency, µM (highest dose often 46.2 µM), for the others: at the highest dose activity change, negative = growth inhibition, actives largely listed as inhibitors; 420,000 tested, 15% active; further: potency means the concentration at half of the fitted maximal effect; nearly all actives have a fitted effect of over 55% in size
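Growth kinetics read by CellTiter-Glo luminescence after ≥48 hr at 37 °C. Cells: DT40 Tdp1-/- stably carrying human TDP1, 400 per well, compound exposure in the absence of CPT (DMSO vehicle).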
DT40 TDP1 CPT = DT40-hTDP1 cell growth loss with CPT | chicken DT40 Tdp1-/-;hTDP1 cells + 20 nM CPT, ATP luminescence, 48 h | AID 686979 | 420,000 tested, 12% active | Potency, µM (top dose mostly 46.2 µM), for inactives: top-dose activity change, negative = growth inhibition, most hits filed as inhibitors; further: potency means the concentration at half of the fitted maximal effect; nearly all actives have a fitted effect of over 55% in size
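Chicken DT40 Tdp1-/- cells complemented with human TDP1, 400 cells/well, exposed to compounds plus 20 nM camptothecin for at least 48 h at 37 C; viability read as ATP content by CellTiter-Glo luminescence.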
* hit, by the source's call; ? = inconclusive; nt = no result given. The sample as a whole holds a higher share of hits than the screen did. Unless noted, the call rests on the fitted dose curve; in most records, active means well fitted curve in the direction sought with a large enough effect; inconclusive means small, poorly fitted or top-dose-only effect, or another doubt; inactive means no such curve, though single readings can be large; an effect the other way counts as inactive or inconclusive. Unless noted, on the % scale 0 is the no-effect control and ±100 the full control effect.

SMILES | HT1080NT lethal | 12-LOX inh | HT1080 IDH1KD tx | IL-1B inflam inh | DT40 TDP1 no CPT | DT40 TDP1 CPT
Cc1ccc(NC(=O)c2nccnc2N)cc1C | nt | -0.4% | nt | nt | nt | nt
CCC(C)NC(=O)c1sc2nc(C)c(C(=O)Nc3ccc(C)cc3C)c(-c3ccc(NC(C)=O)cc3)c2c1N (stereo unspecified) | nt | 6.4% | nt | nt | ? | 20.6µM*
Cc1cc(C(=O)CCl)c(C)n1-c1ccon1 | -28.0% | -13.6% | 20.6µM* | -95.0* | 2.91µM* | 2.31µM*
COC(=O)CSc1cc(C(=O)c2nccn2C)c2ccccc2n1 | -1.8% | ? | -8.5% | 0.0 | -21.3% | -17.1%
COCCN(CCOC)Cc1cc(=O)oc2ccc3ccccc3c12 | 4.8% | -26.0% | -22.3% | -27.1 | 18.4µM* | ?
CCc1ccc(NS(=O)(=O)c2ccc(OC)c(C)c2)cc1 | -12.6% | -8.8% | -28.9% | 6.3 | 23.1µM* | ?
CCOCC(=O)NC1CCc2cc(OC)c(OC)c(OC)c2-c2ccc(SC)c(=O)cc21 (stereo unspecified) | 0.0116µM* | ? | ? | 0.0 | 0.164µM* | 0.0146µM*
COc1cccc(CNC(=O)CNS(=O)(=O)c2ccc(Br)s2)c1 | 2.4% | -19.8% | -2.8% | -52.5* | -3.3% | 0.9%
O=C(NC1CCCCC1)c1ccc(CSc2nc3ccncc3n2Cc2ccccc2)cc1 | nt | -12.0% | nt | nt | 20.6µM* | ?
COC(=O)c1cc(S(=O)(=O)N2CCC(c3ccccc3)C2)c[nH]1 (stereo unspecified) | ? | 11.8% | -1.9% | 30.9 | ? | 23.1µM*
COc1ccc(CNC(=O)CC[C@@H]2CNC(=O)[C@@H]3C[C@H](NCc4ccc(N(C)C)cc4)CN23)cc1 | nt | -4.6% | nt | nt | nt | nt
CC(CCc1ccccc1)NC(=O)CCC(=O)NC12CC3CC(CC(C3)C1)C2 (stereo unspecified) | nt | -14.6% | nt | nt | nt | nt
COC(=O)c1c(-c2cccs2)csc1NC(=O)COc1c(C)ccc(C)c1C | nt | -16.9% | nt | nt | ? | ?

Screens from PubChem.
